# Source: PubChem BioAssay AID431 (Sanford-Burnham Center for Chemical Genomics, 2006)
# The campaign covered roughly 63,000 compounds. About 1,100 (1.7%) were called active. The list comes from a sample in which actives are over-represented; it also holds similar structures and randomly drawn compounds. Measured potencies and affinities stand elsewhere. Unmarked numbers belong to inactive results.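 How the source made its calls: active means compounds whose percent cytotoxicity in the single-dose primary screen, scaled between solvent and toxic-drug controls, exceeds 50; inactive means the rest.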
# Assay: cytotoxicity in KRAS-transformed pancreatic duct cells, primary screen, cell-based, fluorescence, HTS (AID 431);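 further: 0% = DMSO solvent wells and 100% = doxorubicin-treated wells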
# Conditions: HPDE-C7K KRASV12 cells, Alamar Blue viability, 48 h; at 10 µM; hits give high values
row,SMILES,cytotoxicity
1,CCn1c(Cc2ccccc2)nnc1SCC(=O)Nc1nc2ccccc2s1,8.8%
2,COc1ccc(C2CC(=O)c3cnc(N4CCN(Cc5ccccc5)CC4)nc3C2)cc1 (configuration not stated),4.1%
3,O=C1CC(c2ccco2)CC2=C1C1c3ccccc3C(=O)N1c1ccccc1N2 (configuration not stated),51.6% (active)
4,CNc1oc(Cc2cccc3ccccc23)nc1C#N,14.7%
5,COCCn1cnc2c(c1=O)c1nc3ccccc3nc1n2/N=C/c1cccc(OC)c1OC,9.4%
6,O=C(CCCC(=O)N(CC(=O)NC1CCCC1)Cc1ccc(F)cc1)Nc1ccccn1,14.7%
7,COc1ccc(S(=O)(=O)N(CC(=O)O)c2ccccc2)cc1,8.5%
8,COc1ccc(-c2n[nH]c(C)c2-c2cnn(-c3ccccc3)c2)c(O)c1,29.6%
9,CN(C)CCCN1c2ccccc2Sc2ccccc21,56.1% (active)
10,Nc1c(NCCCN2CCOCC2)c2ccccc2oc1=O,6.2%
11,COc1ccccc1/C=c1\sc2nc(-c3ccncc3)nn2c1=O,-13.5%
12,CCCc1nc(SCC(=O)N2CCN(c3ccccc3)CC2)c2c(=O)n(C)c(=O)n(C)c2n1,0.7%
13,CCCc1c(C(=O)OCC)[nH]c2c1C(=O)CCC2,10%
14,CCCCOc1ncnc2c1[nH]c1ccc(F)cc12,5%
15,O=C(CN(Cc1ccco1)C(=O)CNS(=O)(=O)c1ccc(F)cc1)NCc1ccc(F)cc1,1.2%
16,CCOc1ccc(-n2c(Cc3cc(=O)[nH]c(=O)[nH]3)nnc2SC(C)C)cc1,-20.5%
17,COc1ccc(-c2nnc(SCC(=O)N3CCCCC3)o2)cc1OC,-0.7%
18,CC(=O)Nc1ccc(S(=O)(=O)N2CCC(NC(C)=O)(c3cccc(F)c3)CC2)cc1,8%
19,O=S(=O)(c1cccc2cccnc12)n1cnc2ccccc21,6.3%
20,COc1ccc(C2C3=C(CCCC3=O)Nc3nc(SCc4ccccc4)nn32)cc1OC (configuration not stated),-8.6%
21,CSCSC1=C(C#N)C(c2ccccc2Cl)C(C(C)=O)=C(C)N1 (configuration not stated),23.4%
22,CC1CN(C(=O)c2cc3cc(Cl)cc(Cl)c3oc2=O)CC(C)O1 (configuration not stated),-12.2%
23,C=C(C)COc1ccc(-c2[nH]ncc2-c2ccc(OC)c(OC)c2)c(O)c1,4.1%
24,N=c1cc(C2(O)CCCCC2)n2c(nc3ccccc32)s1,59% (active)
25,CCS(=O)(=O)CCSc1nc2ccccc2s1,-6%
26,CCCn1c(=C(C#N)C#N)s/c(=C2\C=Cc3ccccc3N2CC)c1=O,6%

row,SMILES,cytotoxicity
1,CC(C)c1nc(SCc2ccccn2)c2c(=O)n(C)c(=O)n(C)c2n1,1.9%
2,Cc1ccc(Cn2c(CN3CC(C)OC(C)C3)nc3c2c(=O)n(C)c(=O)n3C)cc1 (configuration not stated),-6.7%
3,Cc1ccc2c(C)nc(Nc3nc(CSc4nnnn4-c4ccccc4)cc(=O)[nH]3)nc2c1,54.8% (active)
4,CCOC(=O)CCc1c(C)n(CC)c2ncnn2c1=O,2.5%
5,O=C(CN1CCN(C(=O)c2cccs2)CC1)NC1CCCCC1,-4.4%
6,COc1ccccc1N1CCN(c2nc(N)c(C#N)c(CC#N)c2C#N)CC1,-4.3%
7,Cc1cc(C(=O)NCCN2CCN(c3cccc(Cl)c3)CC2)n(-c2ccccc2)n1,60.3% (active)
8,Cc1sc2ncnc(SCC(=O)N3CCCC3)c2c1C,-13.4%
9,COC(=O)c1ccc(CSc2nc3c(cnn3-c3ccc(C)c(C)c3)c(=O)[nH]2)o1,8%
10,CN1CC2=Cc3ccccc3OC23Oc2ccccc2C=C3C1,60.6% (active)
11,NC(=O)c1ccccc1NC(=O)CCc1ccccc1,3.2%
12,CCn1c(=O)c(C(=O)Nn2c(C)nc3ccccc3c2=O)c(O)c2ccccc21,17.6%
13,O=C(NC1CCCCCC1)c1c(O)c2ccccc2[nH]c1=O,-13.7%
14,CCN(CC)c1ccc(NC(=O)c2cccc(C)c2OC)c(C)c1,2.9%
15,Nc1c(C(=O)OCC2CCCO2)c2nc3ccccc3nc2n1C1CCCCC1 (configuration not stated),-9.6%
16,CCc1nnc(NC(=O)c2ccc(S(=O)(=O)N(CC)Cc3ccccc3)cc2)o1,33%
17,CC(=O)C1=C(C)NC(SCC(=O)c2ccc(Cl)cc2Cl)=C(C#N)C1c1ccco1 (configuration not stated),40.7%
18,Cc1ccccc1NC(=O)c1c(F)c(F)c(F)c(F)c1F,-12%
19,CN(C)c1ccc(-c2nn3c(-c4ccncc4)nnc3s2)cc1,-7.6%
20,CC1CCCCN1S(=O)(=O)c1ccc(NC(=O)c2cccc(-n3cnnn3)c2)cc1 (configuration not stated),20.3%
21,CCCCCCOC(=O)C1=C(C)NC(=O)NC1c1ccc(O)cc1 (configuration not stated),-1.4%
22,O=S(=O)(Nc1ccc2c(c1)nc1n2CCN(Cc2ccccc2)C1)c1ccc(Cl)cc1,51.1% (active)
23,Cc1ccc(S(=O)(=O)NC(=O)NC(C)(C)C)cc1,12.4%
24,COc1ccccc1NC(=O)N(Cc1ccco1)Cc1cc2ccc(C)c(C)c2[nH]c1=O,63.7% (active)
25,COc1ccc(Cn2c(-c3ccco3)nc3oc4ccccc4c(=O)c3c2=O)cc1,8.5%
26,Cc1ccc(C2c3c(-c4ccccc4O)n[nH]c3C(=O)N2Cc2ccncc2)cc1 (configuration not stated),8.5%

row,SMILES,cytotoxicity
1,COc1ccccc1NC(=O)C1=C(C)Nc2nnnn2C1c1ccncc1 (configuration not stated),-9.7%
2,COC(=O)c1sccc1NC(=O)CN1CCN(c2ccc(F)cc2)CC1,10.5%
3,Cc1cc(C)nc(SCc2ccc3nonc3c2)n1,-23.2%
4,COc1ccc(CCN2C(=O)c3[nH]nc(-c4ccccc4O)c3C2c2ccccc2)cc1OC (configuration not stated),24%
5,COc1cc(C2Nc3cccc4cccc(c34)N2)cc(OC)c1O,41.5%
6,COc1ccc(NC(=O)CSc2nnc(-c3ccccc3C)n2N)cc1OC,-2.1%
7,Cn1cc(S(=O)(=O)CC(=O)N2CCc3ccccc32)c2ccccc21,26.9%
8,CN(C)CCCN1c2ccccc2CCc2ccccc21,20.3%
9,N#Cc1c(/N=C/c2ccco2)oc(-c2ccccc2)c1-c1ccccc1,78.7% (active)
10,Cc1ccc(Cl)cc1N1CCN(C(=O)c2cc3c(=O)n(C)c4ccccc4c3n2C)CC1,38.6%
11,O=C(Nc1ccccc1C(F)(F)F)c1cc(S(=O)(=O)N2CCOCC2)ccc1F,24.1%
12,Cc1cccc(-n2nnc(C(=O)Nc3ccc(F)cc3)c2N)c1,4.2%
13,CCOC(=O)c1nc2ccccc2s1,-9.2%
14,CCN(CC)c1ccc(NC(=O)Nc2cccc(C(C)=O)c2)cc1,16.4%
15,O=C1CC(O)(C(F)F)Oc2ccc3ccccc3c21 (configuration not stated),-1.2%
16,COc1ccc(-c2cc(-c3ccccc3O)[nH]n2)cc1OC,61.1% (active)
17,CCc1nnc(NC(=O)CSc2nnc(Cc3ccccc3)n2-c2ccccc2)s1,-4.7%
18,CCC(=O)Nc1ccc(C(=O)n2nc(C)cc2C)cc1,10.7%
19,CSCC[C@@H](Nc1nc(-c2ccccc2)nc2c1oc1ccccc12)C(=O)O,20%
20,C=CCOC(=O)CC(NC(=O)c1ccccc1)c1ccccc1 (configuration not stated),-11.4%
21,COc1ccc(-n2ncc3c(N4CCN(c5cc(C)ccc5C)CC4)ncnc32)cc1,15.6%
22,CCCn1c(SCC(=O)NCC2CCCO2)nc2c1c(=O)n(C)c(=O)n2C (configuration not stated),2.7%
23,CCN(C(=O)CSc1nnc(Cn2nnc3ccccc32)o1)c1nc(-c2ccccc2)cs1,-0.5%
24,O=S1(=O)Nc2c(ccc3cccnc23)-c2ccccc21,86% (active)
25,C/C=C/COC(=O)c1[nH]c2c(c1C)C(=O)CC(c1ccco1)C2 (configuration not stated),69.1% (active)
26,CC(NCCC(c1ccccc1)c1ccccc1)c1ccccc1 (configuration not stated),90.2% (active)

row,SMILES,cytotoxicity
1,CCOC(=O)c1ccc2nc(NC(=O)C(C)C)sc2c1,6.2%
2,Cn1c(=O)oc2cc(S(=O)(=O)NCCC(=O)NCCc3ccccc3)ccc21,0.1%
3,Cc1cccc(OCCn2c(=O)n(C)c3ccccc32)c1,2.1%
4,O=C(CN(Cc1ccccc1F)S(=O)(=O)c1ccc(Cl)cc1)NCCCO,-0.2%
5,C=CCOC(=O)CCC(=O)Nc1cc(OC)nc(OC)n1,51.4% (active)
6,Cc1ccc(-c2cc(-c3ccccc3Cl)c(C#N)c(N)n2)o1,20.7%
7,COc1cccc(C(=O)c2sc(NC(C)C)nc2N)c1,72.7% (active)
8,O=C(CCN1c2ccccc2Sc2ccccc21)OCc1nnc(-c2ccccc2)o1,3.5%
9,O=S(=O)(Cc1ccccc1)NCc1ccccn1,1.9%
10,Cc1ccc(Cl)cc1NC(=O)CC(O)(C(F)(F)F)C(F)(F)F,57.3% (active)
11,CC(=O)NC(CC(C)C)C(=O)NC(=O)NCc1ccccc1 (configuration not stated),15.8%
12,CN1CCN(c2ncnc3c2[nH]c2ccc(F)cc23)CC1,5.5%
13,COc1ccc(OCCCC(=O)Nc2ccc3c(c2)OCCO3)cc1,12.2%
14,CCc1ccc(-c2nc(CN3CCC(C(=O)NCCN(CC)c4ccccc4)CC3)c(C)o2)cc1,39.2%
15,COc1ccc(S(=O)(=O)N2CCN(c3ncnc4c(-c5ccccc5)nsc34)CC2)cc1,-20.8%
16,CCCCn1c(=N)n(CC(O)COc2ccccc2)c2ccccc21 (configuration not stated),13.3%
17,CN(C)c1nc(SCCOC(=O)Nc2ccccc2)nc(N(C)C)n1,16.1%
18,CCOc1cc(C)c(Cl)cc1S(=O)(=O)n1nnc2ccccc21,52.2% (active)
19,CCOC(=O)c1[nH]c2ccc(F)cc2c1N=C(C)N(CC)CC,-17.4%
20,Cc1cccn2c(=O)c3cc(C(=O)NCCN4CCOCC4)c(=N)n(CCc4ccccc4)c3nc12,10.9%
21,Cc1ccc(C)c(S(=O)(=O)C(C#N)c2nc3ccccc3nc2N2CCOCC2)c1 (configuration not stated),-1.1%
22,CCn1cc(C(=O)NCCc2ccccc2)c(=O)c2cc(F)c(N3CCN(C)CC3)cc21,50.5% (active)
23,Cc1cccc(OCC(O)Cn2c(NCc3cccnc3)nc3c2c(=O)[nH]c(=O)n3C)c1 (configuration not stated),-23.4%
24,CCC(=O)Nc1c(C#N)c2nc3ccccc3nc2n1-c1ccccc1C,2.8%
